# Source: PubChem BioAssay
# This is a sample that favours compounds with a hit; in the whole collection about 3.2% have one here.
# pS6 MEF inh – inhibitors of mTORC1 signaling in Tsc2-/- p53-/- MEF cells; Tsc2-/- p53-/- MEF, phospho-rpS6 immunofluorescence/PI, 24 h; Potency, µM (doses to about 38.3 µM), for the others: top-dose activity change, negative = inhibition, actives largely listed as inhibitors; 44,000 compounds, 0.78% hits;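 further: plate controls were DMSO for no effect and rapamycin for full effect; nearly all actives have a fitted effect of over 50% in size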
#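 Immunofluorescence of rpS6 phosphorylation in Tsc2-/-, p53-/- MEFs after 24 h compound exposure, normalized to propidium iodide signal. Activity is expressed as % positive cells, thresholded with 7.5 nM rapamycin.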
# p53null 32C kill – p53 null cell cytotoxicity, permissive temperature; H1299-neo p53 null cells, ATP luminescence, 24 h, 32C; Potency, µM (titrated, usually from 46.1 µM), for the others: top-dose activity change, negative = cytotoxicity, most hits filed as cytotoxic; 55,000 compounds, 0.62% hits;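 further: 0% = DMSO only and -100% = full killing by 100 µM tamoxifen; nearly all actives have a fitted effect of over 55% in size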
#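 H1299-neo (p53 null) cells, 600/well, treated 24 h at 32C with compound up to 46 uM; ATPlite luminescence viability, normalized to DMSO and 100 uM tamoxifen; AC50 by Hill fit.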
# p53null 39C tox – kills p53 null cells at the nonpermissive temperature; H1299 p53-null (neo) cells, 39C, ATPlite viability, 24 h; Potency, µM (series often up to 46.1 µM), inactives show at the highest dose activity, negative = cell killing, actives largely listed as cytotoxic; 55,000 compounds, 0.97% hits;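 further: 0% = DMSO only and -100% = full killing by 100 µM tamoxifen; nearly all actives have a fitted effect of over 50% in size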
#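 Following overnight plating at 37C (600 cells/well), H1299-neo or H1299-p53A138V cells are dosed up to 46 uM. Incubation lasts 24 hr at 39C before ATP detection.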
# S16 F2sN tox – cytotoxicity in S16 Pmp22-F2sN Schwann cells | 43,000 compounds, 0.48% hits | S16 Pmp22-F2sN Schwann cells viability, CellTiter-Glo, 24 h | Potency, µM (top dose mostly 57.5 µM), inactives show at the top dose activity change, negative = cytotoxicity, usual class: cytotoxic | AID 1508642; further: nearly all actives have a fitted effect of over 65% in size
#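 Used to flag compounds lowering reporter output through toxicity, this quantitative HTS measures ATP-based CellTiter-Glo luminescence in S16 Pmp22-F2sN Schwann cells after 24 h compound exposure at 37C.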
# PMP22 txn prim – modulates PMP22 transcription in S16 Schwann cells; S16 Pmp22-F2sN Schwann cells (luciferase reporters placed in the Pmp22 gene), FLuc/NLuc coincidence luminescence, 24 h; Potency, µM (doses to about 57.5 µM), without a hit: at the highest dose activity change, negative = inhibition, actives largely listed as inhibitors; 43,000 compounds, 2% hits; AID 1508649; active means clear falling dose curves in both reporters; inconclusive means both reporters move, but less clearly or upward; inactive means either reporter flat; the % is the NLuc reporter signal
#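 S16(c9) Schwann cells with FLuc/NLuc coincidence reporter in the Pmp22 3' UTR; compounds pin-transferred, 24 h at 37C. Dual-luciferase read: FLuc first, then NLuc after Stop&Glo, each 10 min at room temperature.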
# Numbers without * were called inactive; ? = inconclusive; . = no result given; [ ] = another dose, or the depositor's remark. Unless noted, the call rests on the fitted dose curve; in most records, active means well fitted curve in the direction sought with a large enough effect; inconclusive means small, poorly fitted or top-dose-only effect, or another doubt; inactive means no such curve, though single readings can be large; an effect the other way counts as inactive or inconclusive. Unless noted, on the % scale 0 is the no-effect control and ±100 the full control effect; potency means the concentration at half of the fitted maximal effect.
SMILES,pS6 MEF inh,p53null 32C kill,p53null 39C tox,S16 F2sN tox,PMP22 txn prim
Cc1cc(C)c(S(=O)(=O)NCCc2csc3nc(-c4ccc(Cl)cc4)nn23)c(C)c1,-3%,46%,20µM*,?,?
Cc1c(Cl)ccc2sc(NC(=O)c3ccc(S(=O)(=O)N4CCCC4)cc3)nc12,1%,0%,-11%,8%,10%
O=C(Nc1ccc2c(c1)CCC2)c1ccc(F)cc1,.,10µM*,-30%,.,.
CCN(c1ccccc1)S(=O)(=O)c1ccc(NC(=O)c2cc(=O)c3cc(C)cc(C)c3o2)cc1,4%,-5%,43%,-3%,-16%
COc1ccc(OC)c(NC(=O)CSc2c3c(nc4cc(Cl)ccc24)CCCC3)c1,3%,-5%,57%,?,?
COc1cc(NC(=O)CSc2ccc(-c3ccccn3)nn2)cc(OC)c1,13µM*,-28%,?,-27%,?
CCS(=O)(=O)c1ccccc1C(=O)Nc1ccc(-c2nc3ccccc3s2)cc1,11%,-4%,-15%,14%,-14%
COc1cc(Cl)c(C)cc1NC(=O)c1cc2ccc3cccnc3c2[nH]1,-2%,20µM*,-10%,-1%,?
COc1cc(OC)c(NC(=O)c2c3c(nc4ccccc24)C(=O)N(C2CCCCC2)C3)cc1Cl,-9%,-29%,?,25µM*,?
Cc1ccc(/C=C/c2onc(C)c2S(=O)(=O)N2CCC(C(=O)N3CCN(c4ccccc4F)CC3)CC2)cc1,-4%,2%,1%,9%,-17%
CCCNC(=O)c1ccc(-n2c(-c3ccccc3)cc3c2CCC(C)C3)cc1 (stereo unspecified),?,0%,44%,25%,?
CCc1ccc(-c2cn3nc(CC)sc3n2)cc1,?,13µM*,10µM*,5%,-25%
COc1ccc(S(=O)(=O)NCC(c2cccs2)S(=O)(=O)c2ccccc2)cc1OC (stereo unspecified),-1%,2%,9%,?,?
COc1ccc(-c2cc(C(F)(F)F)nc(S(=O)(=O)CCCC(=O)Nc3cccc(O)c3)n2)cc1OC,?,25%,?,8.9µM*,6µM*
Cc1ccccc1CCNC(=O)c1cc2ccccn2n1,0%,?,10µM*,.,.
COc1cccc(N2CCN(S(=O)(=O)c3ccc(-c4cnc(C5CC5)o4)cc3)CC2)c1,0%,-10%,-25%,16µM*,?
CC1=C(C(=O)OC2CCCC2)C(c2c(F)cccc2Cl)CC(=O)N1 (stereo unspecified),-2%,5%,9%,18%,-25%
CCOc1ccccc1NS(=O)(=O)c1ccc(-c2cnc(C3CC3)o2)cc1,?,-6%,?,-17%,?
Cc1ccc(CNC(=O)Cn2c(SCC(=O)Nc3ccc(F)cc3)nc3ccccc32)cc1,?,?,13µM*,?,?
O=C(CSc1nc(=O)n(Cc2ccncc2)c2c1CCC2)Nc1cccc(F)c1,-18%,4%,30%,6%,?
Cc1cccc2c1-c1sc(C(=O)Nc3ccccc3C(N)=O)cc1CO2,-1%,16µM*,?,?,?
COc1ccc(Cl)cc1NS(=O)(=O)c1cc(Br)cc2c1N(C(=O)C1CC1)CC2,-12%,0%,0%,3%,-44%
Cc1cc(=O)n(Cc2ccc(Br)cc2F)c2c1c(C)nn2-c1ccccc1,5%,-2%,-8%,-1%,0%
Cc1ccc(Cl)cc1NC(=O)C1CCN(c2nnc(C)c3c(C)n(-c4ccccc4)nc23)CC1,0%,?,13µM*,2%,?
O=C(N/N=C/c1cccs1)c1ccc2c(c1)OCO2,.,2.8µM*,-19%[1.84 µM],.,.
SMILES,pS6 MEF inh,p53null 32C kill,p53null 39C tox,S16 F2sN tox,PMP22 txn prim
O=C(NCCc1ccccc1)c1ccc(Cn2c(=O)c3cccn3c3cccnc32)cc1,1%,-1%,-6%,11%,-35%
CC(C)OCc1cc(CN2CCN(c3ccccc3)CC2)c(O)c2ncccc12,?,?,1.3µM*,?,5.1µM*
CCCc1nn2c(C)c(-c3ccccc3)nc2s1,-3%,7.9µM*,10µM*,4%,?
CCOC(=O)c1ccc(NC(=O)CC2C(=O)OCCN2CC)cc1 (stereo unspecified),?,.,.,5%,?
CC(C)(C)OC(=O)N1CCC(c2c(C(=O)NCCN3CCC(Cc4ccccc4)CC3)cnn2-c2cccc(Cl)c2)CC1,15µM*,4%,-122%,25µM*,?
Cc1c2cnn(-c3ccccc3)c(=O)c2c(C)n1C(C)C(=O)NCc1cccc(Br)c1 (stereo unspecified),-9%,19%,-16%,-16%,?
COc1ccc(CCNC(=O)Cn2c(=O)cc(C(F)(F)F)c3c(C)nn(C)c32)cc1OC,4%,1%,-3%,-1%,3%
COc1cccc(C(=O)NC(c2ccc(Cl)cc2)c2cc(Cl)c3cccnc3c2O)c1 (stereo unspecified),-2%,?,-5%,5µM*,4.6µM*
Cc1ccc(NC(=O)Cn2c(=O)n(Cc3nc(-c4ccccc4)no3)c(=O)c3ccccc32)c(C)c1,0%,-10%,7%,1%,8%
CCOc1ccc2nc(N3CCN(C(=O)CS(=O)(=O)c4ccc(F)cc4)CC3)sc2c1,-8%,10µM*,?,?,?
Cc1cccc(-n2nnnc2S(C)(=O)=O)c1,0.41µM*,14µM*,22%,5µM*,6.7µM*
Cc1ccc(Cl)cc1NC(=O)c1cc(CN2CCCC2)on1,0%,-2%,9%,24%,8%
COc1ccc(CC(=O)Nc2sc3c(c2C(=O)Nc2ccccc2)CCCCC3)cc1,4.6µM*,-8%,?,?,?
COc1ccc(-c2cc(C(F)(F)F)nc(S(=O)(=O)CCCC(=O)Nc3ccccc3C(F)(F)F)n2)cc1OC,18µM*,-15%,?,?,?
Cc1ccc(OCC(O)Cn2c(=N)n(CCN3CCCCC3)c3ccccc32)cc1 (stereo unspecified),.,-3%,13µM*,?,?
CC(C)c1ccc(NC(=O)Cn2c(=O)oc3cc(S(=O)(=O)N4CCCC4)ccc32)cc1,0%,6%,-16%,-15%,?
Cc1ccc(C2c3c(-c4ccccc4O)n[nH]c3C(=O)N2CCCO)cc1 (stereo unspecified),?,7%,11%,-5%,-16%
O=C(NCCCc1nc2ccccc2n1Cc1ccc(Cl)cc1Cl)c1ccco1,-2%,1%,0%,.,.
Cc1ccc(CCNC(=O)c2ccc(NC(=O)N3CCSc4ccccc43)cc2)cc1,1%,-11%,?,0%,-15%
COc1ccc(C(=O)COC(=O)c2cccc(NC(=O)c3ccc(OC)c(OC)c3)c2)cc1,-18%,16µM*,?,-4%,-13%
Cc1ccc(C)c(N2CCN(C(=O)c3ccc4c(c3)c(C)c(C)n4C)CC2)c1,-7%,34%,25µM*,-4%,-11%
